Only some compounds are listed: those with a hit (about 2.1% of all), similar ones and a draw of the others.
HIV Env fusion: inhibitors of HIV Env-mediated cell fusion; AID 651610; inhibition, % at 12.3 µM; HeLa-JRFL Env/CEM21 cell fusion, luciferase; 1.1% of 360,000 active;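 active = mean replicate inhibition score of at least 50 and every replicate individually at or above 50; inconclusive = only one of the two criteria met; inactive = mean below 50 and not all replicates reaching 50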;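 note: 0% = plate neutral controls and 100% = maraviroc near 300 nM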
Gli-Sufu antag: antagonists of Gli-Sufu signaling; Sufu-KO-LIGHT fibroblasts, Gli luciferase reporter luminescence; inhibition, % at 5 µM; 0.74% of 340,000 active;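 active = inhibition above about 55%, limit read from the data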;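 note: 0% = DMSO-treated cells and 100% = wells with medium but no cells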
GalR3 antagonist: blocks the human galanin receptor 3; O60755; HEK293 GalR3-CNG cAMP membrane potential fluorescence; galR3 body fused to GalR1 C-terminus; inhibition, % at 3 µM; 0.44% of 360,000 active; AID 651719;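 active = inhibition above the screen-wide average plus 3 SD, cut at about 13% in these data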;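 note: forskolin and galanin both at EC90 stimulate the cells; cAMP rise reported by CNG channel membrane potential dye signal; 0% = forskolin plus galanin with DMSO and 100% = forskolin alone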
Target sequence (O60755 1-299 limits assumed): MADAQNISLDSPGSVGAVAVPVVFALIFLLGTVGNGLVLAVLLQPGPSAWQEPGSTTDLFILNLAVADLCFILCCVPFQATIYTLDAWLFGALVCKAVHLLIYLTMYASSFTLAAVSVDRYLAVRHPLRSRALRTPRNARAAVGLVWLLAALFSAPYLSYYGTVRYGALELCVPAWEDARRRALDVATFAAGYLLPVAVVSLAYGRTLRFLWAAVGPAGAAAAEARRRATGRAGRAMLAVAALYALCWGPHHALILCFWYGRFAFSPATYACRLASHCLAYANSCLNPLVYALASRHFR
aDG glyco up: alpha-DG glycosylation activation; activation, % at 10 µM; AID 624168; 0.22% of 360,000 active; Pro5-aDG cells, alpha-DG glycosylation AlphaScreen (IIH6); 0% Pro5, 100% B10-LARGE cell signal;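 active = activation of at least 8% versus controls, or a plate z-score of at least 8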;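 note: Pro5 are CHO cells carrying HIG-tagged alpha-DG that lacks glycosylation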
COUP-TFII inh: inhibitors of human COUP-TFII (NR2F2); P24468; HEK293T NGFI-A luciferase reporter, luminescence; inhibition, % at 8.6 µM; 0.7% of 370,000 active; AID 686940;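 active = inhibition above a per-plate cutoff, mean inhibition of test wells between control levels plus 3 SD, cut at about 38% in these data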;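 note: cells cotransfected with COUP-TFII expression vector driving the NGFI-A reporter; 0% = median of COUP-TF2 test wells and 100% = reporter-only cells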
Target sequence (P24468 whole entry, looked up): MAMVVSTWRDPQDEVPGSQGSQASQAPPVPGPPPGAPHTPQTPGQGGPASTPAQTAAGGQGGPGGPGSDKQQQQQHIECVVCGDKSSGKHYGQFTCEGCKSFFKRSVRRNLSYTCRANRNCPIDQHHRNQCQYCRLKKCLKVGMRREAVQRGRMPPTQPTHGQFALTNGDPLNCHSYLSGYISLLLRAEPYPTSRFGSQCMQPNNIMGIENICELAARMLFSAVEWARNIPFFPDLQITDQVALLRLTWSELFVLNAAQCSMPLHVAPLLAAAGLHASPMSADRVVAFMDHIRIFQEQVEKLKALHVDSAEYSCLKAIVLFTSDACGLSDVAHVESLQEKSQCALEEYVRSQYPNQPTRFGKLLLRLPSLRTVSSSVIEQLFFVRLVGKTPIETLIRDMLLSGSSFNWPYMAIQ
An asterisk follows results filed as active; ? = inconclusive; nt = no result given; [ ] = dose if it differs, or a comment.

SMILES	HIV Env fusion	Gli-Sufu antag	GalR3 antagonist	aDG glyco up	COUP-TFII inh
C[C@H]1CN([C@@H](C)CO)C(=O)Cc2cc(NC(=O)c3ccncc3)ccc2O[C@@H]1CN(C)Cc1ccc(Cl)c(Cl)c1	-1.6[16.7 µM]	nt	nt	nt	nt
CC1CCc2c(sc3ncnc(N4CCOCC4)c23)C1 (stereo not given)	92.2*	4.1	-2.4	-0.2	8.5
C[C@H]1CN([C@@H](C)CO)C(=O)c2cc(NS(=O)(=O)c3ccc(F)cc3)ccc2O[C@H]1CN(C)Cc1ccc(C(F)(F)F)cc1	-11.6[16.7 µM]	nt	nt	nt	nt
CCCn1c(C2CCCN2c2nc(C)cs2)nc2cc(Cl)c(Cl)cc21 (stereo not given)	69.7*	11.2	-5.8	0.7	2.9
C[C@H](O)C#Cc1ccc2c(c1)O[C@@H](CN(C)CC1CC1)[C@@H](C)CN([C@@H](C)CO)S2(=O)=O	5.1[16.7 µM]	nt	nt	nt	nt
O=C1[C@H](Cc2ccccc2)NCC=CC[C@@H](c2ccc(Cl)cc2)N1Cc1ccc(Cl)cc1	14.7	-1.7	-7.6	0.7	2.7
C[C@@H]1CN([C@H](C)CO)C(=O)c2cccc(NS(=O)(=O)c3cn(C)cn3)c2O[C@H]1CN(C)S(=O)(=O)c1cn(C)cn1	-8.6[16.7 µM]	nt	nt	nt	nt
CN1C(=O)c2cc(NC(=O)c3cccc(F)c3)ccc2OC[C@H]2O[C@H](CC(=O)O)CC[C@H]21	21.6[16.7 µM]	nt	nt	nt	nt
COc1ccc(NC(=O)Nc2ccc3c(c2)C(=O)N([C@H](C)CO)C[C@H](C)[C@H](CN(C)S(=O)(=O)c2ccc(F)cc2)O3)cc1	69.3*[16.7 µM]	nt	nt	nt	nt
O=C(C[C@@H]1C=C[C@@H](NS(=O)(=O)c2ccccc2)[C@H](CO)O1)NCc1ccccc1F	-3.0[16.7 µM]	nt	nt	nt	nt
C[C@@H]1CN([C@@H](C)CO)C(=O)Cc2cc(NC(=O)NC3CCCCC3)ccc2O[C@@H]1CN(C)S(=O)(=O)c1ccc(Cl)cc1	59.5*[16.7 µM]	nt	nt	nt	nt
COC(=O)Nc1ccc(S(=O)(=O)N2CCCc3ccccc32)cc1	59.0*	-2.8	-9.6	-0.1	2.5
COc1ccc(NC(=O)Nc2ccc3c(c2)C(=O)N([C@H](C)CO)C[C@H](C)[C@H](CN(C)S(=O)(=O)c2ccc(C)cc2)O3)cc1	86.7*[16.7 µM]	nt	nt	nt	nt
C[C@@H]1CCCCO[C@@H](CN(C)C(=O)c2ccncc2)[C@H](C)CN([C@@H](C)CO)C(=O)c2cc(NC(=O)C3CCCCC3)ccc2O1	-10.5[16.7 µM]	nt	nt	nt	nt
C[C@H](CO)N1C[C@H](C)[C@H](CN(C)C(=O)Nc2ccc(F)cc2)Oc2ncc(C3=CCCC3)cc2C1=O	6.9[16.7 µM]	nt	nt	nt	nt
CC(C)Cn1c(N)c(C(=O)COC(=O)C2CCCCC2)c(=O)n(C)c1=O	-96.6	6.5	-4.5	4.3	20.2
Cc1ccc(S(=O)(=O)Nc2ccc3c(c2)C(=O)N([C@H](C)CO)C[C@@H](C)[C@@H](CN(C)C(=O)c2ccncc2)OCCCC[C@H](C)O3)cc1	-16.3[16.7 µM]	nt	nt	nt	nt
COCCn1c(=S)[nH]c2cc(C(=O)N3CCc4ccccc43)ccc2c1=O	80.0*	11.0	-4.3	2.5	4.2
Cc1cc(C(C)(C)CC(C)(C)C)ccc1OCCOCC[N+](C)(C)Cc1ccccc1	30.9	65.2*	8.1	-0.4	16.5
O=C(CN1CCN(c2cccc(Cl)c2)CC1)Nc1ccc([N+](=O)[O-])cc1C(=O)Nc1ccccc1F	93.0*	15.3	-1.4	-0.4	12.3
CC(C)CC#Cc1ccc2c(c1)O[C@H](CN(C)S(=O)(=O)c1ccc(F)cc1)[C@H](C)CN([C@@H](C)CO)S2(=O)=O	61.3*[16.7 µM]	nt	nt	nt	nt
CC(NC(=O)Cn1c(NCCO)nc2ccccc21)C1CC2CCC1C2 (stereo not given)	16.9	1.3	-6.4	0.0	13.0
CC(=O)c1cnc(Nc2cccc(Cl)c2Cl)s1	-45.9	-46.2	3.1	0.7	-61.7
CC1CCN(c2nc(-c3ccccc3O)nc3ccccc23)CC1	-3.3	2.1	-1.7	0.0	25.2
CC1CCCC(NC(=O)COC(=O)Cc2ccc(Br)cc2)C1C (stereo not given)	0.5	10.6	-4.5	0.0	4.0
SMILES	HIV Env fusion	Gli-Sufu antag	GalR3 antagonist	aDG glyco up	COUP-TFII inh
CC1CN(CCCCOc2cccc(Oc3ccccc3)c2)CC(C)O1 (stereo not given)	20.4	11.9	-7.1	0.8	10.0
C[C@@H]1CCCCO[C@@H](CN(C)Cc2ccncc2)[C@@H](C)CN([C@H](C)CO)C(=O)c2cc(NC(=O)Nc3ccccc3)ccc2O1	10.0[16.7 µM]	nt	nt	nt	nt
COc1ccc(-c2c(-c3ccc(O)cc3O)n[nH]c2C(F)(F)F)cc1	11.5	4.3	-5.3	-0.3	16.5
CNC[C@@H]1Oc2ccc(NS(C)(=O)=O)cc2CC(=O)N([C@H](C)CO)C[C@H]1C	64.9*[16.7 µM]	nt	nt	nt	nt
C[C@@H]1CN([C@H](C)CO)C(=O)c2cc(C#CCN(C)C)cnc2O[C@H]1CN(C)Cc1ccccc1F	16.3[16.7 µM]	nt	nt	nt	nt
COc1cccc(S(=O)(=O)N(C)C[C@H]2Oc3cc(C4=CCCCC4)ccc3S(=O)(=O)N([C@H](C)CO)C[C@H]2C)c1	69.5*[16.7 µM]	nt	nt	nt	nt
CCc1nc2ccc(C)cc2c(C(=O)Oc2cccc3cccnc23)c1C	-27.8	4.9	-0.7	0.1	-1.0
COCCn1c(SCC(=O)Nc2sc(C)c(C)c2C#N)nnc1-c1ccc(OC)cc1	-30.1	5.3	-4.3	-0.3	-1.9
CC(NC(=O)c1cc(COc2ccccc2)on1)c1nccs1 (stereo not given)	-56.8	-8.2	-2.5	0.1	-60.5
COc1ccccc1C#Cc1ccc2c(c1)O[C@@H](CN(C)Cc1ccncc1)[C@@H](C)CN([C@@H](C)CO)S2(=O)=O	45.6*[16.7 µM]	nt	nt	nt	nt
CCOC(=O)[C@]12CCCC=C1N(Cc1cccc3ccccc13)C(=O)[C@H](CC(=O)NCc1ccc(OC)c(OC)c1)C2	56.0*	nt	-6.9	0.1	22.5
CN(CC1CCCO1)S(=O)(=O)c1ccc(C(=O)Nc2ccc3c(c2)OCO3)cc1 (stereo not given)	8.0	-6.7	1.6	-0.1	9.1
C=C1CCN([C@H](C(=O)OCc2cccc(C)c2)C(C)C)S(=O)(=O)c2ccccc21	75.8*	3.0	-4.7	0.0	15.1
O=C(N[C@@H]1C=C[C@H](CC(=O)N2CCN(c3ccccc3)CC2)O[C@@H]1CO)c1ccncc1	12.5[16.7 µM]	nt	nt	nt	nt
CCC1(c2ccccc2)NC(=O)N(CC(=O)Nc2cc(S(=O)(=O)N3CCCCC3)ccc2OC(C)C)C1=O (stereo not given)	98.0*	-9.8	-4.6	0.2	13.3
O=C(NCCOc1ccccc1F)c1cc([N+](=O)[O-])ccc1N1CCOCC1	63.2*	-5.7	-1.9	-0.1	-16.7
COc1cccc2[nH]c3c(N4CCCCC4)ncnc3c12	-57.2	5.2	96.4*	0.2	-33.4
CN(C)CCN1C(=O)c2cccc3cc([N+](=O)[O-])cc(c23)C1=O	50.8	68.6*	-6.9	0.4	-92.0
O=C(Cc1cccs1)N(Cc1ccco1)C1(C(=O)NC2CCCCC2)CCCCC1	73.1*	13.1	-8.5	1.9	-2.4
COc1cc(NC2c3ccccc3C(=O)N2Cc2ccc3c(c2)OCO3)cc(OC)c1OC (stereo not given)	87.4*	-3.8	nt	-0.2	-10.1
Cc1ccc(C(c2nnnn2CS(=O)(=O)c2ccc(C)cc2)N2CCCC2)cc1 (stereo not given)	73.3*	12.9	-4.0	1.4	-12.0
CCc1ccc(NC(=O)CSc2nc3n[nH]c(C)c3c(=N)n2-c2cccc(OC)c2)cc1	58.7*	2.3	-7.4	1.4	-14.8
CCCn1c(Nc2nc3ccccc3n2C)nc2ccccc21	140.2*	4.8	-5.9	0.0	-1.9
C[C@H]1CN([C@@H](C)CO)C(=O)Cc2cc(NC(=O)Nc3ccccc3)ccc2O[C@H]1CN(C)S(=O)(=O)c1cccs1	69.7*[16.7 µM]	nt	nt	nt	nt
